Test results reported in PubChem BioAssay (EPA / NIEHS).
Inconclusive results are not listed. Active and inactive are the calls of the source. How the source made its calls: active means hit-call score of the fitted dose curve at least 0.9, where 1 is the maximum; inconclusive means response in the unintended direction; inactive means score below 0.9.

biological target: human Vitamin D Receptor (VDR), VDR (gene 7421) (UniProt P11473); assay: ATG_VDR_TRANS: Attagene TRANS-FACTORIAL HepG2 Assay for human Vitamin D Receptor (VDR) (AID 2283022)
Outline: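 HepG2 cells were transiently transfected with multiple GAL4-UAS reporter units, so signal reflects exogenous chimeric receptor-Gal4 activity. After 24 h compound exposure, reporter mRNA was measured by RT-PCR, fluorescent labelling and capillary electrophoresis, fitted for gain of signal versus DMSO.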

Chain of human Vitamin D Receptor (VDR), VDR (gene 7421) (P11473 whole entry, looked up, the tested form may be a part): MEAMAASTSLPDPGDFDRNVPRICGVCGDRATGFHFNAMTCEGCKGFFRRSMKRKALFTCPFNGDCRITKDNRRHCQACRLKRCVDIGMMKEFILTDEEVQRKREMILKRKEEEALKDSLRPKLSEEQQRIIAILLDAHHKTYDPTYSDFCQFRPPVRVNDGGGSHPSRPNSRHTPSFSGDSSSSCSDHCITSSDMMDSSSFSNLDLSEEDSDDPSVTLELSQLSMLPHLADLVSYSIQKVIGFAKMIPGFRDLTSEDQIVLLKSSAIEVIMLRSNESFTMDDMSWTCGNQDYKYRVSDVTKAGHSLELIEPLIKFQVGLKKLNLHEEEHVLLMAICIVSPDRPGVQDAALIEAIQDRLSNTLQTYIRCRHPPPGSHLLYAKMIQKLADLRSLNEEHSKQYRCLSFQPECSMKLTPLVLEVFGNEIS

outcome, inactive:
NC(N)=NC(=O)c1nc(Cl)c(N)nc1N
O=Cc1ccc(F)cc1
CCCCCCCCC
CCCCCCCCCCCCCC(=O)O
CCCc1c(OCCCOc2ccc(OCC(=O)O)cc2)ccc(C(C)=O)c1O
CCCCCCCCCCCCCCCC(=O)O
CCN(CC)c1ccc(C(=C2C=CC(=[N+](CC)CC)C=C2)c2ccc(S(=O)(=O)O)cc2S(=O)(=O)[O-])cc1
O=S(=O)(O)c1cccc2c(S(=O)(=O)O)cccc12
CC(C)=CCC[C@](C)(O)[C@@H]1CC=C(C)CC1
CC1=CCC(O)(C(C)C)CC1 (stereo not drawn)
CCCCCCCCCOC(C)=O
CC(C)(C)c1n[nH]c(=S)n(N)c1=O
O=Cc1ccc(Cl)c([N+](=O)[O-])c1
